PPC-1+TRAIL kill: compounds killing PPC-1 cancer cells with TRAIL present, primary screen, TRAIL potentiator project, ATPLite luminescence, uHTS. cell killing (% activity), % at 4 µM or 5 µM. PPC-1 cells + TRAIL, ATPLite viability luminescence. AID 1443, 2008. actives 0.41% (n = 220,000);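 active = cell killing above 50% in the first pass at 4 µM, then a duplicate retest at 5 µM averaging 50% or more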;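 also: plate controls were cells with TRAIL plus DMSO for no effect and medium-only wells lacking cells for full effect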
TWEAK-Fn14 inh: inhibitors of TWEAK-Fn14 signaling, primary screen, luciferase reporter cells, uHTS. TWEAK-stimulated Fn14 reporter cells, luciferase luminescence, 8 h. AID 1159606, 2016. actives 2% (n = 360,000). inhibition, % at 10 µM; in the data active = inhibition above about 50%
TROY signal inh: inhibitors of TROY-driven NF-kB signaling, primary screen, Q293 LMP1-TROYcd cells, NF-kB luciferase, uHTS | Q293 LMP1-TROYcd NF-kB luciferase reporter, 4 h | inhibition, % at 10 µM | actives 0.98% (n = 360,000);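 active = compounds whose plate-normalised and pattern-corrected inhibition of the luciferase reporter signal at the single screening dose is 50% or more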
HSP90 refold inh: HSP90 inhibitors, primary screen, cell lysate, luminescence | Rabbit reticulocyte lysate, luciferase refolding luminescence, 3 h | inhibition, % at 5.6 µM | actives 0.91% (n = 290,000) | AID 1789, 2009;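 active = inhibition above the screen-wide mean plus 3 SD, computed separately per campaign, cut at about 16% in these data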;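 also: 0% = DMSO wells and 100% = 60 µM geldanamycin wells; inhibitors lower the luminescence because luciferase stays unfolded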
TRAIL sens C8: viability loss with TRAIL in NB7+C8 cells, primary screen, TRAIL sensitizer project, cell-based, ATPlite luminescence | inhibition (viability loss, TRAIL sensitization), % at 10 µM | actives 1% (n = 360,000) | AID 624354, 2012;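 active = compounds causing at least 50% loss of cell viability in the single-dose screen, relative to plate controls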
Platelet DG rel: inhibitors of platelet dense granule secretion, primary screen, cell-based, MLPCN, human platelets; human platelet-rich plasma, SFLLRN dense granule ATP release, luminescence; inhibition, %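 (compounds screened at 7.5 µM in platelet-rich plasma)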; actives 0.22% (n = 300,000);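 active = mean replicate score, as percent of positive control, at or above 50; inconclusive = mean below 50 but at least one replicate at or above 50; inactive = mean and every replicate below 50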
PPC1 cytotox: cytotoxicity in PPC-1 cells, confirmation, cytotoxicity control for TRAIL apoptosis potentiator project, cell-based, ATP content luminescence; shares compounds with PPC-1+TRAIL kill; PPC-1 viability, ATPlite luminescence, overnight; cytotoxicity, % at 5 µM; actives 50% (n = 1,200);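 active = reconfirmed compounds whose average cytotoxicity reaches 50% or more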;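 also: 0% = DMSO-treated cells and 100% = wells holding medium but no cells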
HSP90 inh confirm: HSP90 inhibitors, confirmation, cell lysate, luminescence. shares compounds with HSP90 refold inh. rabbit reticulocyte lysate, luciferase refolding luminescence, 3 h. inhibition, % at 5.9 µM. actives 64% (n = 2,300); in the data active = inhibition above about 18%;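 also: 0% = vehicle wells and 100% = reference inhibitor wells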
FLuc counter: firefly luciferase inhibitors, HSP90 counter-screen, confirmation, artefact control for HSP90 inhibitor project, biochemical, luminescence, triplicate; AID 1847, 2009; purified native firefly luciferase; shares compounds with HSP90 refold inh; actives 48% (n = 2,300); inhibition, % at 5.9 µM;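 active = inhibition above the mean inhibition of all tested sample wells plus 3 SD, cut at about 10% in these data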;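 also: 0% = DMSO with luciferase and 100% = wells lacking luciferase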
Target sequence (P08659 whole entry, looked up): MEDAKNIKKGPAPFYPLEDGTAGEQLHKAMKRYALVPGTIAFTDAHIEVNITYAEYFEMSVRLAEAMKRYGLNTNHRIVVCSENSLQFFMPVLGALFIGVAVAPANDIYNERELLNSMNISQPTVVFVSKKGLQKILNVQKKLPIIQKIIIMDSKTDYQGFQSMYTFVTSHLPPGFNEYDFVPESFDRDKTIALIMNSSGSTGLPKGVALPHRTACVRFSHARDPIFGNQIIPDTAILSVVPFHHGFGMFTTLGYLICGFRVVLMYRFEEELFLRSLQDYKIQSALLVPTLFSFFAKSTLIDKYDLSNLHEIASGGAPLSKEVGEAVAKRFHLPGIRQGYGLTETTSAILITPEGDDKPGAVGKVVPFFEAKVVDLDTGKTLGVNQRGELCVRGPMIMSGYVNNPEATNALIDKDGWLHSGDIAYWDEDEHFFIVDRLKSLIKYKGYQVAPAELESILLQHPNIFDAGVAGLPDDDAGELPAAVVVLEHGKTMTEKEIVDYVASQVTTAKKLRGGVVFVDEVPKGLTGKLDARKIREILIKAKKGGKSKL
Numbers without * were called inactive; ? = inconclusive; nt = no result given. Compounds with a hit are over-represented: about 3.5% of the library has one in this group of screens.

SMILES | PPC-1+TRAIL kill | TWEAK-Fn14 inh | TROY signal inh | HSP90 refold inh | TRAIL sens C8 | Platelet DG rel | PPC1 cytotox | others
COc1ccc(-c2nc3ncccn3c2Nc2ccc3c(c2)OCCO3)cc1 | 15 | -1 | -10 | -3 | -19 | 5 | 10
CCOc1ccc(-c2ccc(SCC)nn2)cc1 | 60* | 64* | -8 | 18* | 73* | nt | 57* | HSP90 inh confirm=56*;FLuc counter=39*
O=S(=O)(NCCCCCNS(=O)(=O)c1ccc(F)cc1)c1ccc(F)cc1 | -6 | 2 | 8 | 2 | 3 | -4 | -8
C#CCOCCOCCOCCNc1nc(N2CCN(C(=O)[C@H](Cc3cc4ccccc4[nH]3)n3cc([C@@H](N)C(C)CC)nn3)CC2)nc(N2CCN(C(=O)[C@H](CCCCN)n3cc([C@@H](N)CO)nn3)CC2)n1 (stereo partly drawn) | 22 | nt | nt | 12 | nt | 3 | nt
O=c1[nH]c2ccccc2nc1C(Cl)c1ccccc1 (stereo not drawn) | 1 | nt | nt | 4 | nt | 1 | 4
N#CCCN(C(=O)CCl)c1cccc(Cl)c1 | -2 | 49 | 19 | 1 | -8 | 1 | nt
C/C(Cn1nnc2ccccc21)=N\NC(=O)c1ccc(Br)cc1 | 4 | -5 | -70 | 2 | -5 | 2 | nt
CC(=O)N1CCN(C(=O)COc2ccccc2C(=O)Nc2ccccc2)CC1 | 5 | -13 | -42 | -1 | 0 | -1 | 8
COc1ccc(CC(=O)Nc2sc3c(c2C(N)=O)CCCC3)cc1 | nt | -1 | -28 | -1 | 8 | 6 | nt
CCC(C)c1ccc(NC(=S)NCc2ccccc2OC)cc1 (stereo not drawn) | 12 | -8 | 12 | -4 | -2 | -1 | nt
O=C(N/N=C/c1cccs1)c1n[nH]c2c1CCCC2 | 56* | 93* | 68* | 36* | 74* | 32 | 46 | HSP90 inh confirm=77*;FLuc counter=71*
Cc1ccc(N/N=C/c2ccc3c(c2)OCCO3)cc1Cl | 25 | -3 | 32 | 6 | -10 | ? | nt
CCOC(=O)c1c(N)sc(C(=O)Nc2ccc3c(c2)OCO3)c1C | 71* | 79* | 42 | 41* | 78* | 56* | 77* | HSP90 inh confirm=69*;FLuc counter=59*
O=C(Nc1ccc(N2CCCCC2)cc1)c1ccccn1 | 97* | 100* | 87* | 92* | 93* | 75* | 96* | HSP90 inh confirm=93*;FLuc counter=89*
O=C(O)c1ccccc1NC(=O)C1CCCO1 (stereo not drawn) | 7 | 0 | -9 | 0 | -14 | -11 | 6
N/C(=N\N=C\c1ccc2c(c1)OCO2)c1nonc1N | 19 | 21 | -25 | 21* | 40 | 38 | nt | HSP90 inh confirm=54*;FLuc counter=37*
COc1cccc(NC(=O)C2CCCO2)c1 (stereo not drawn) | nt | -4 | 1 | -7 | 3 | 9 | nt
c1ccc2c(c1)CCN(c1nc3cc4c(cc3s1)OCCO4)C2 | 84* | 103* | 75* | 54* | 75* | 3 | 84* | HSP90 inh confirm=73*;FLuc counter=74*
NNc1nc2sc3c(c2c(=O)n1Cc1ccccc1)CCC3 | -6 | -21 | -5 | 4 | -2 | 6 | nt
CC(=O)NC12CC3CC(C1)CC(C(=O)OCC(=O)c1cc(C)n(C)c1C)(C3)C2 | nt | 1 | -20 | nt | 4 | nt | nt
Cn1c(=O)c2[nH]c(SCc3cccnc3)nc2n(C)c1=S | nt | 12 | -3 | nt | -8 | nt | nt
CCCCNC(=O)CSc1nc2ccsc2c(=O)n1CCCC(=O)NCCc1ccc(S(N)(=O)=O)cc1 | -9 | 3 | 6 | 2 | -5 | 2 | nt
O=C(Nc1ccc(OCC(F)(F)C(F)F)c(C(F)(F)F)c1)c1ccccc1 | nt | 14 | 43 | -1 | 35 | -2 | nt
c1ccc2c(c1)CN1C(=N2)COc2ccccc2C1c1nc2ccccc2[nH]1 (stereo not drawn) | nt | -14 | -22 | nt | 0 | nt | nt
c1ccc(CSc2cc3ccccc3[nH]2)cc1 | nt | 7 | 4 | nt | 13 | 6 | nt
SMILES | PPC-1+TRAIL kill | TWEAK-Fn14 inh | TROY signal inh | HSP90 refold inh | TRAIL sens C8 | Platelet DG rel | PPC1 cytotox | others
CCOC(=O)c1[nH]c2ccc(F)cc2c1NC(=O)C1=COCCO1 | -1 | -5 | -2 | 3 | -4 | 5 | -7
O=C(C[n+]1ccccc1)Nc1nc2ccccc2s1 | -1 | -7 | 40 | 1 | -4 | 2 | nt
O=C(CCc1ccccc1)NC(=S)Nc1cccc(C(=O)O)c1 | nt | -1 | -79 | 33* | 2 | -8 | nt | HSP90 inh confirm=41*;FLuc counter=23*
CC1=C(C(=O)OCC(C)C)[C@]23C(=O)c4ccccc4[C@@]2(O1)OC(N)=C3C#N | 27 | 0 | 15 | 3 | -13 | 3 | nt
CC(=O)Nc1ccc(NC(=O)Cn2cnc3c(cnn3C(C)(C)C)c2=O)cc1 | 7 | nt | nt | -3 | nt | -5 | nt
COc1ccc(C(=O)NNC(=O)c2cccc(F)c2)cc1 | 14 | 7 | -9 | 1 | -11 | 3 | nt
CC(C)c1ccc2oc(-c3ccc(N)cc3)nc2c1 | 68* | 81* | 38 | 23* | 80* | 6 | 72* | HSP90 inh confirm=50*;FLuc counter=46*
Cc1cc(C)c(C)c(S(=O)(=O)N2CCN(Cc3nc4ccccc4[nH]3)CC2)c1C | 17 | 7 | 9 | 1 | -7 | 9 | nt
COc1cc2c(cc1OC)-c1cc(Nc3ccc(C(=O)O)cc3)nc(=O)n1CC2 | nt | -25 | 8 | 3 | 10 | 5 | nt
O=C(NCCN1C(=O)S/C(=C\c2ccc(Cl)c(Cl)c2)C1=O)c1cnccn1 | 31 | 7 | 12 | -4 | 1 | 20 | nt
Cc1ccc(N(C)S(=O)(=O)c2cccc(C(=O)OCC(=O)N3CCCC(C)C3)c2)cc1 (stereo not drawn) | nt | 36 | 28 | nt | -2 | nt | nt
CCOC(=O)C1CCCN(C(=O)c2ccc3nc(-c4cccc(OC)c4)oc3c2)C1 (stereo not drawn) | nt | 46 | 68* | 21* | 33 | 7 | nt | HSP90 inh confirm=36*;FLuc counter=25*
CCCCCc1cc(=O)oc2c(C(CCN3CCCCC3)c3ccc4c(c3)OCO4)c(OC)cc(OC)c12 (stereo not drawn) | -4 | -21 | 12 | nt | 44 | 0 | nt
CC1CCCN(c2ncnc3c2cnn3-c2ccc(Cl)cc2)C1 (stereo not drawn) | 79* | 104* | 89* | nt | 87* | -3 | 79*
Oc1ccccc1/C=N/Nc1nn[nH]n1 | -12 | 9 | -49 | -1 | 17 | -2 | nt

Screens from PubChem BioAssay.
